Results as given in PubChem BioAssay.
Active and inactive are the calls of the source. No rule for the calls is given here.

The compounds below were run on Aerobactin synthetase IucA (Klebsiella pneumoniae, hypervirulent) (assay: IucA enzyme inhibition, biochemical, LOPAC library, absorbance readout (AID 1346212;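 also: 100% = no compound wells and 0% = no enzyme wells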)). Details: IucA enzyme assay, absorbance (OD) readout; hits give low values;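 tested at 8 µM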.
In the case of `COc1cc2c(CCNC(C)=O)c[nH]c2cc1O`, the remaining activity is reported as 92.2% (inactive).
`Oc1ccc(/C=C/c2ccc(/C=C/c3ccc(O)cc3)c(Br)c2)cc1` was tested, and the remaining activity was 85% (inactive).
With `O=C(O)C1CCCN(CCC=C(c2ccccc2)c2ccccc2)C1` (stereo not given) the remaining activity was 86.8% (inactive).
With `CCCCCCCCCCCCCCC[C@H](O)[C@H](N)CO` the remaining activity was 83.3% (inactive).
For `CC[N+](CC)(CC)CC(=O)Nc1c(C)cccc1C`, the remaining activity was 113% (inactive).
With `CC(=O)NCCc1ccc(O)c(O)c1` the remaining activity was 116% (inactive).
In the case of `C[C@]12CCC(=O)C=C1CC[C@@H]1[C@@H]2[C@@H](O)C[C@@]2(C)[C@H]1CC[C@]2(O)C(=O)CO`, the remaining activity is reported as 104% (inactive).
`C[C@H]1C[C@H]2[C@@H]3CCC4=CC(=O)C=C[C@]4(C)[C@@]3(Cl)[C@@H](O)C[C@]2(C)[C@@]1(O)C(=O)CO` was tested, and the remaining activity was 107% (inactive).
`NCCCCCCCCCCN` was tested, and the remaining activity was 104% (inactive).
In the case of `Nc1nc2c(nc(Br)n2C2OC3COP(=O)(O)O[C@@H]3C2O)c(=O)[nH]1` (stereo not given in full), the remaining activity is reported as 111% (inactive).
For `Nc1nc2[nH]c(=O)cnc2c(=O)[nH]1`, the remaining activity was 89% (inactive).
With `N[C@@H](CCC(=O)N[C@@H](CSN=O)C(=O)NCC(=O)O)C(=O)O` the remaining activity was 119% (inactive).
For `COC(=O)[C@H](NC(=O)c1cc(-c2ccccc2)nc2ccccc12)c1ccccc1`, the remaining activity was 97.3% (inactive).
For `[N-]=[N+]=Nc1ccc(C(=O)CSC[C@H](NC(=O)CC[C@H](N)C(=O)O)C(=O)NCC(=O)O)cc1`, the remaining activity was 116% (inactive).
`Clc1ccc(Cn2c(CN3CCCC3)nc3ccccc32)cc1` was tested, and the remaining activity was 115% (inactive).
For `Nc1ccc(CCNc2ncnc3c2ncn3C2OC(CO)C(O)C2O)cc1` (stereo not given), the remaining activity was 124% (inactive).
With `O=C(CCNNC(=O)c1ccncc1)NCc1ccccc1` the remaining activity was 115% (inactive).
For `CCN1CCC[C@H]1CNC(=O)c1c(O)c(Cl)cc(Cl)c1OC`, the remaining activity was 98.9% (inactive).
In the case of `Nc1nc(Cl)nc2c1ncn2[C@@H]1O[C@H](CO)[C@@H](O)[C@H]1O`, the remaining activity is reported as 115% (inactive).
`CC(C)C[C@H](NC(=O)[C@H](O)[C@H](N)Cc1ccccc1)C(=O)O` was tested, and the remaining activity was 120% (inactive).
`COc1ccc(CCN(C)CCc2ccc(OC)c(OC)c2)cc1OC` was tested, and the remaining activity was 122% (inactive).
For `CN1[C@@H](CC(=O)c2ccccc2)CCC[C@H]1C[C@H](O)c1ccccc1`, the remaining activity was 115% (inactive).
With `OC[C@H]1O[C@@H](n2cnc3c(NC4CCCCC4)ncnc32)[C@H](O)[C@@H]1O` the remaining activity was 93.2% (inactive).
For `CC(C)Cc1ccc([C@H](C)C(=O)O)cc1`, the remaining activity was 111% (inactive).
`CC(C)[C@H]1c2ccc(F)cc2CC[C@@]1(CCN(C)CCCc1nc2ccccc2[nH]1)OC(=O)C1CC1` was tested, and the remaining activity was 118% (inactive).
For `COc1ccccc1N1CCN(CCCCNC(=O)c2ccc3ccccc3c2)CC1`, the remaining activity was 118% (inactive).
`CC1CNCCN1S(=O)(=O)c1cccc2cnccc12` (stereo not given) was tested, and the remaining activity was 95.7% (inactive).
`Brc1c(NC2=NCCN2)ccc2nccnc12` was tested, and the remaining activity was 105% (inactive).
For `NC1(C(=O)O)CCc2cc(C(=O)O)ccc21` (stereo not given), the remaining activity was 110% (inactive).
In the case of `OC[C@H]1O[C@@H](n2cnc3c(NC4CCCC4)ncnc32)[C@H](O)[C@@H]1O`, the remaining activity is reported as 117% (inactive).
For `N[C@@H](COP(=O)(O)O)C(=O)O`, the remaining activity was 124% (inactive).
`O=C(Nc1cccc(C(=O)Nc2ccc(S(=O)(=O)O)c3cc(S(=O)(=O)O)cc(S(=O)(=O)O)c23)c1)Nc1cccc(C(=O)Nc2ccc(S(=O)(=O)O)c3cc(S(=O)(=O)O)cc(S(=O)(=O)O)c23)c1` was tested, and the remaining activity was 88.6% (inactive).
With `c1ccc(CN2CCC3(CCCc4ccccc43)CC2)cc1` the remaining activity was 103% (inactive).
With `NC(N)=NC(N)=Nc1cccc(Cl)c1` the remaining activity was 102% (inactive).
`COc1cccc(NC(=O)/C=C/c2ccc(Cl)cc2)c1` was tested, and the remaining activity was 101% (inactive).
For `CCCC[C@@]1(C2CCCC2)Cc2cc(OCC(=O)O)c(Cl)c(Cl)c2C1=O`, the remaining activity was 106% (inactive).
In the case of `COc1cc(/C=C(\C#N)C(=O)c2ccc(O)c(O)c2)cc(I)c1O`, the remaining activity is reported as 85.4% (inactive).
For `Cn1cc(C(=O)OCC2CCN(CCNS(C)(=O)=O)CC2)c2ccccc21`, the remaining activity was 104% (inactive).
For `CCC(=O)N1CCN(C(=O)c2ccccc2)CC1`, the remaining activity was 122% (inactive).
With `COc1cc2ncc(-c3ccccc3)nc2cc1OC` the remaining activity was 120% (inactive).
